How the values were obtained:
Settings in all cases: concentration: 1 μM, replicates: in singlicate; n = 1
EPHB2 = test system: EPHB2
EPHB3 = test system: EPHB3
EPHB4 = test system: EPHB4
EPHB6 = test system: EPHB6
ERBB2 = test system: ERBB2
ERBB3 = test system: ERBB3
ERBB4 = test system: ERBB4
ERK1 = test system: T1, ERK1
T1 construct: gene MAPK3

ERK2 = test system: T2, ERK2
T2 construct: gene MAPK1

ERK3 = test system: T3, ERK3
T3 construct: gene MAPK6

ERK4 = test system: T4, ERK4
T4 construct: gene MAPK4

ERK5 = test system: T5, ERK5
T5 construct: gene MAPK7

ERK8 = test system: T6, ERK8
T6 construct: gene MAPK15

ERN1 = test system: ERN1
FAK = test system: T7, FAK
T7 construct: gene PTK2

FER = test system: FER
FES = test system: FES
FGFR1 = test system: FGFR1
FGFR2 = test system: FGFR2
FGFR3 = test system: FGFR3
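Further: KINOMEscan kinase panel screen.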

Compound: CCc1nc(-c2cccc(N(C)S(=O)(=O)c3ccccc3)c2)c(-c2ccnc(Nc3ccc(N4CCN(C(C)=O)CC4)nc3)n2)s1 [GSK1645895]
- %Inh (EPHB2): 0%
- %Inh (EPHB3): 0%
- %Inh (EPHB4): 0%
- %Inh (EPHB6): 96.9%
- %Inh (ERBB2): 17%
- %Inh (ERBB3): 0%
- %Inh (ERBB4): 26%
- %Inh (ERK1): 0%
- %Inh (ERK2): 0%
- %Inh (ERK3): 0%
- %Inh (ERK4): 18%
- %Inh (ERK5): 19%
- %Inh (ERK8): 0%
- %Inh (ERN1): 28%
- %Inh (FAK): 0%
- %Inh (FER): 0%
- %Inh (FES): 0%
- %Inh (FGFR1): 0%
- %Inh (FGFR2): 0%
- %Inh (FGFR3): 3%

Compound: COc1cc2c(Nc3cccc(NC(=O)c4ccccc4)c3)ncnc2cc1OCCCN1CCOCC1 [GSK223810]
- %Inh (EPHB2): 0%
- %Inh (EPHB3): 5%
- %Inh (EPHB4): 0%
- %Inh (EPHB6): 60%
- %Inh (ERBB2): 18%
- %Inh (ERBB3): 0%
- %Inh (ERBB4): 55%
- %Inh (ERK1): 0%
- %Inh (ERK2): 0%
- %Inh (ERK3): 0%
- %Inh (ERK4): 0%
- %Inh (ERK5): 0%
- %Inh (ERK8): 0%
- %Inh (ERN1): 23%
- %Inh (FAK): 0%
- %Inh (FER): 0%
- %Inh (FES): 0%
- %Inh (FGFR1): 18%
- %Inh (FGFR2): 11%
- %Inh (FGFR3): 22%

Compound: Oc1ccc2ncnc(Nc3ccc(OCc4ccccc4)cc3)c2c1 [GI262866]
- %Inh (EPHB2): 0%
- %Inh (EPHB3): 12%
- %Inh (EPHB4): 2%
- %Inh (EPHB6): 0%
- %Inh (ERBB2): 99.2%
- %Inh (ERBB3): 15%
- %Inh (ERBB4): 77%
- %Inh (ERK1): 0%
- %Inh (ERK2): 0%
- %Inh (ERK3): 3%
- %Inh (ERK4): 0%
- %Inh (ERK5): 0%
- %Inh (ERK8): 57%
- %Inh (ERN1): 19%
- %Inh (FAK): 0%
- %Inh (FER): 0%
- %Inh (FES): 0%
- %Inh (FGFR1): 0%
- %Inh (FGFR2): 0%
- %Inh (FGFR3): 0%

Compound: O=c1cc(N2CCOCC2)nc2n(Cc3cccc(Cl)c3)ccn12 [GSK2296823]
- %Inh (EPHB2): 0%
- %Inh (EPHB3): 15%
- %Inh (EPHB4): 9%
- %Inh (EPHB6): 56%
- %Inh (ERBB2): 0%
- %Inh (ERBB3): 0%
- %Inh (ERBB4): 100%
- %Inh (ERK1): 0%
- %Inh (ERK2): 0%
- %Inh (ERK3): 0%
- %Inh (ERK4): 7%
- %Inh (ERK5): 0%
- %Inh (ERK8): 38%
- %Inh (ERN1): 0%
- %Inh (FAK): 0%
- %Inh (FER): 3%
- %Inh (FES): 0%
- %Inh (FGFR1): 0%
- %Inh (FGFR2): 14%
- %Inh (FGFR3): 24%

Compound: O=C(Nc1ccccc1F)NC1CCN(c2ccnc(Nc3ccc(F)cc3)n2)C1 (stereo not shown) [GSK1379722]
- %Inh (EPHB2): 0%
- %Inh (EPHB3): 17%
- %Inh (EPHB4): 0%
- %Inh (EPHB6): 17%
- %Inh (ERBB2): 30%
- %Inh (ERBB3): 3%
- %Inh (ERBB4): 0%
- %Inh (ERK1): 100%
- %Inh (ERK2): 0%
- %Inh (ERK3): 13%
- %Inh (ERK4): 12%
- %Inh (ERK5): 0%
- %Inh (ERK8): 31%
- %Inh (ERN1): 0%
- %Inh (FAK): 0%
- %Inh (FER): 26%
- %Inh (FES): 0%
- %Inh (FGFR1): 0%
- %Inh (FGFR2): 19%
- %Inh (FGFR3): 15%

Compound: CC(C)(C)OC(=O)NC1CCCN(c2cc(-c3ccc4c(N)n[nH]c4c3)nc(N)n2)C1 (stereo not shown) [GSK2286096]
- %Inh (EPHB2): 90.5%
- %Inh (EPHB3): 14%
- %Inh (EPHB4): 9%
- %Inh (EPHB6): 0%
- %Inh (ERBB2): 0%
- %Inh (ERBB3): 0%
- %Inh (ERBB4): 33%
- %Inh (ERK1): 0%
- %Inh (ERK2): 0%
- %Inh (ERK3): 0%
- %Inh (ERK4): 23%
- %Inh (ERK5): 29%
- %Inh (ERK8): 0%
- %Inh (ERN1): 7%
- %Inh (FAK): 0%
- %Inh (FER): 0%
- %Inh (FES): 0%
- %Inh (FGFR1): 0%
- %Inh (FGFR2): 4%
- %Inh (FGFR3): 22%

Compound: Fc1ccc(Nc2nccc(-c3c(-c4ccc(Cl)cc4)nn4ncccc34)n2)cc1F [GW829058]
- %Inh (EPHB2): 17%
- %Inh (EPHB3): 15%
- %Inh (EPHB4): 14%
- %Inh (EPHB6): 23%
- %Inh (ERBB2): 21%
- %Inh (ERBB3): 36%
- %Inh (ERBB4): 0%
- %Inh (ERK1): 6%
- %Inh (ERK2): 28%
- %Inh (ERK3): 0%
- %Inh (ERK4): 23%
- %Inh (ERK5): 0%
- %Inh (ERK8): 0%
- %Inh (ERN1): 48%
- %Inh (FAK): 17%
- %Inh (FER): 9%
- %Inh (FES): 19%
- %Inh (FGFR1): 13%
- %Inh (FGFR2): 15%
- %Inh (FGFR3): 9%

Compound: Cn1cc(-c2ccc3c(c2)CCN3C(=O)Cc2cccc(C(F)(F)F)c2)c2c(N)ncnc21 [GSK2606414]
- %Inh (EPHB2): 0%
- %Inh (EPHB3): 0%
- %Inh (EPHB4): 0%
- %Inh (EPHB6): 18%
- %Inh (ERBB2): 0%
- %Inh (ERBB3): 0%
- %Inh (ERBB4): 0%
- %Inh (ERK1): 0%
- %Inh (ERK2): 0%
- %Inh (ERK3): 2%
- %Inh (ERK4): 7%
- %Inh (ERK5): 0%
- %Inh (ERK8): 23%
- %Inh (ERN1): 21%
- %Inh (FAK): 0%
- %Inh (FER): 0%
- %Inh (FES): 0%
- %Inh (FGFR1): 20%
- %Inh (FGFR2): 0%
- %Inh (FGFR3): 0%

Compound: Fc1cccc(COc2ccc(Nc3ncnc4nn5ccccc5c34)cc2Cl)c1 [GW689066]
- %Inh (EPHB2): 0%
- %Inh (EPHB3): 16%
- %Inh (EPHB4): 0%
- %Inh (EPHB6): 1%
- %Inh (ERBB2): 98.2%
- %Inh (ERBB3): 27%
- %Inh (ERBB4): 95.2%
- %Inh (ERK1): 0%
- %Inh (ERK2): 0%
- %Inh (ERK3): 0%
- %Inh (ERK4): 0%
- %Inh (ERK5): 0%
- %Inh (ERK8): 0%
- %Inh (ERN1): 0%
- %Inh (FAK): 0%
- %Inh (FER): 16%
- %Inh (FES): 0%
- %Inh (FGFR1): 0%
- %Inh (FGFR2): 12%
- %Inh (FGFR3): 3%

Compound: COc1ccc(Nc2nccc(N3CCC(NC(=O)Nc4ccc5c(c4)OCO5)C3)n2)cc1 (stereo not shown) [GSK1379745]
- %Inh (EPHB2): 0%
- %Inh (EPHB3): 24%
- %Inh (EPHB4): 29%
- %Inh (EPHB6): 47%
- %Inh (ERBB2): 28%
- %Inh (ERBB3): 28%
- %Inh (ERBB4): 0%
- %Inh (ERK1): 3%
- %Inh (ERK2): 12%
- %Inh (ERK3): 14%
- %Inh (ERK4): 0%
- %Inh (ERK5): 0%
- %Inh (ERK8): 48%
- %Inh (ERN1): 0%
- %Inh (FAK): 1%
- %Inh (FER): 33%
- %Inh (FES): 18%
- %Inh (FGFR1): 9%
- %Inh (FGFR2): 1%
- %Inh (FGFR3): 32%

Compound: OCCOCCn1ccc2ncnc(Nc3ccc(Oc4cccc(Cl)c4)c(Cl)c3)c21
- %Inh (EPHB2): 0%
- %Inh (EPHB3): 6%
- %Inh (EPHB4): 0%
- %Inh (EPHB6): 2%
- %Inh (ERBB2): 100%
- %Inh (ERBB3): 0%
- %Inh (ERBB4): 96%
- %Inh (ERK1): 0%
- %Inh (ERK2): 0%
- %Inh (ERK3): 0%
- %Inh (ERK4): 0%
- %Inh (ERK5): 0%
- %Inh (ERK8): 0%
- %Inh (ERN1): 0%
- %Inh (FAK): 0%
- %Inh (FER): 24%
- %Inh (FES): 6%
- %Inh (FGFR1): 27%
- %Inh (FGFR2): 0%
- %Inh (FGFR3): 0%

Reference: publication PMC5540273 (PLoS ONE, 2017)
